From PubChem
Cl transport mod – KCC2 cotransporter modulators, thallium flux, primary screen, cell-based, HEK293 KCC2, FluoZin-2 fluorescence, MLSMR; Solute carrier family 12 member 5 (Homo sapiens), Q9H2X9; KCC2 cells, thallium flux FluoZin-2 fluorescence; B-score of Tl+ flux slope (higher = more flux/activation; lower = inhibition) at 10 µM; 190,000 tested, 2.2% active;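 active = thallium flux slope and its plate-corrected score both differing from the plate sample mean at a set confidence after two filtering rounds, in either direction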;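 also: slope of fluorescence scaled to starting intensity during 10 to 20 s after thallium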
Target sequence (Q9H2X9 whole entry, looked up): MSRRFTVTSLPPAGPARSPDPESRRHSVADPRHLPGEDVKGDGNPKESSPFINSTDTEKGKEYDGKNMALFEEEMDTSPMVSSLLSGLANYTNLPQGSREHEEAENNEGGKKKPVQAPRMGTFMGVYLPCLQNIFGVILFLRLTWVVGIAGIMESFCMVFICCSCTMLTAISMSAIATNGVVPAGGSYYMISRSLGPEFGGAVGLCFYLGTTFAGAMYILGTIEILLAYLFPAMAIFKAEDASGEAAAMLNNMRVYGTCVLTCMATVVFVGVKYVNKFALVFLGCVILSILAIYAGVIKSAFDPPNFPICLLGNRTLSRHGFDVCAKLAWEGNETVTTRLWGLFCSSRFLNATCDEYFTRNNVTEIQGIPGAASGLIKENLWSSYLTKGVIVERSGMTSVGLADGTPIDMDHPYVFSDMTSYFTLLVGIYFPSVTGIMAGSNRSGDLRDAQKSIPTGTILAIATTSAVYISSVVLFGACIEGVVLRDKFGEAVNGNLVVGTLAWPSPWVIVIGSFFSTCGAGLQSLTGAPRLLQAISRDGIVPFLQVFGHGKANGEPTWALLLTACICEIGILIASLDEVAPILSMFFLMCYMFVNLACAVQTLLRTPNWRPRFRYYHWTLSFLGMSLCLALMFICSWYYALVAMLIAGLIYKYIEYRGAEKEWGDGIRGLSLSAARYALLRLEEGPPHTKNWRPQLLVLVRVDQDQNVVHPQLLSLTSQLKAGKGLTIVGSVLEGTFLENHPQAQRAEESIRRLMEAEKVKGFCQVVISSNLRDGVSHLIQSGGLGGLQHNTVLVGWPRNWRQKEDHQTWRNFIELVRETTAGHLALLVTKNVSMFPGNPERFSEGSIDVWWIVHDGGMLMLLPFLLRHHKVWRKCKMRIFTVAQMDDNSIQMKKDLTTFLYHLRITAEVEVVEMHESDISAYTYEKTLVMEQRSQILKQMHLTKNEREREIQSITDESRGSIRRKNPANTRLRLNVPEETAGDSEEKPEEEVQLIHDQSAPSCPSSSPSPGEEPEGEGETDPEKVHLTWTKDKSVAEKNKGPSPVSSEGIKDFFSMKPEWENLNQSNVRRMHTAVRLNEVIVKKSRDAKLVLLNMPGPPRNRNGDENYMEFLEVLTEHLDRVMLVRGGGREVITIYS
ROMK primary – ROMK potassium channel modulators, primary screen, cell-based, thallium flux, MLSMR library | Tet-inducible ROMK, thallium flux fluorescence; actives lie on both sides | B-score at 10 µM | AID 1918, 2009 | 130,000 tested, 2% active;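 active = signal ratio slope over the read window, or its plate-corrected B-score, at least 3 SD from the plate mean, either direction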;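 also: B-score of the F/F0 ratio slope over 7 to 12 s after thallium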
Arbovirus anti – antivirals against arbovirus infection, primary screen, cell-based, full library, 10K replicate subset; arbovirus infection cell-based antiviral screen; inhibition, % at 10 µM; 200,000 tested, 0.37% active; AID 1251, 2008; in the data active = inhibition above about 30%
Measles CPE – compounds protecting cells from measles virus cytopathic effect, primary screen, measles RdRp inhibitor project, single point, MLSMR library, absorbance | Measles virus-infected cells, CPE protection | 140,000 tested, 1.5% active | AID 841, 2007 | protection (pct of control), % at 4 µM; in the data active = protection mostly above about 24%, no sharp cut-off; inactive = mostly below about 26%
HSV augment – enhancers of HSV replication in host cells, fold increase, host cell viability | 220,000 tested, 0.005% active | maximum fold increase | HSV replication augmentation in cells; in the data active = maximum fold increase above about 1.5; inconclusive = no clear call, values can overlap the other calls; tested in PC3 cells
ROMK hit retest – ROMK channel modulator hit retest, confirmation, cell-based, thallium flux, duplicate, resupplied hits | shares compounds with ROMK primary | fluorescence ratio; active compounds read low | normalized thallium flux (F/F0 slope) at 10 µM | 3,000 tested, 54% active | AID 1917, 2009;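 active = Flux at 10 µM at least 3 SD below or above vehicle control mean in one or both replicates; inconclusive = no clear call, values can overlap the other calls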
Starred values were filed as active, the others as inactive; i = inactive; ? = inconclusive; . = not tested or not shown. Rows were chosen to be rich in hits. Some 4% of all compounds tested hit in one or more screens of this group.

SMILES | Cl transport mod | ROMK primary | Arbovirus anti | Measles CPE | HSV augment | ROMK hit retest
CCC(C)NC(=O)C1CCCCN1S(=O)(=O)c1ccc(F)cc1 (stereo unspecified) | . | -0.43 | 6 | 5 | i | .
COc1ccc(OCC(O)CN2CCN(c3ccc(Cl)cc3)CC2)cc1 (stereo unspecified) | . | . | . | . | i | .
CN(C)c1ccc2c(c1)OC(N)=C(C#N)C2c1cccc(F)c1 (stereo unspecified) | -1.2 | . | -39 | 2 | . | 0.064*
Cc1ccc(N2C(=O)[C@@H]3[C@H](C2=O)[C@H]2C=C(C(=O)c4ccccc4)C=CN2[C@@H]3C(=O)c2ccc(Cl)cc2)cc1 | 0.25 | . | -6 | 10 | i | 0.077
COC(=O)c1sc(-c2ccc(C(C)(C)C)cc2)cc1NC(=O)COCC(=O)O | -0.7 | -11* | . | . | i | 0.085
O=c1[nH]c(CN2CCN(S(=O)(=O)c3cccs3)CC2)nc2c(Br)cc(Br)cc12 | 1.1 | 0.87 | -5 | . | i | .
Cc1[nH]c(C)c2c(=O)[nH]ncc12 | -0.15 | . | . | . | i | .
CCOC(=O)c1cc(-c2ccccc2)n(CC(=O)Nc2cccc(OC)c2)c1C | 0.76 | -4.8* | -5 | 4 | i | 0.079
CCOCCCNC(=S)N1CCC(NC(=O)C23CC4CC(CC(C4)C2)C3)CC1 | 0.76 | -0.23 | -2 | . | i | .
c1coc(CNc2ncnc3sc4c(c23)CCCCC4)c1 | -0.77 | . | 8 | 3 | i | 0.062*
CCOc1cc(CNC2CCCC2)cc(Cl)c1OCc1ccc(F)cc1 | -0.1 | -3.8* | -52 | 10 | . | 0.061*
COCCNC(=O)CSC1=N/C(=C/c2ccc(Cl)c(Cl)c2)C(=O)N1c1ccccc1F | -0.52 | . | 18 | 25 | i | 0.077
COc1ccc(CN2CCC(CO)(Cc3ccccc3C(F)(F)F)CC2)c(F)c1 | 0.14 | -1.4 | 7 | . | i | .
C=CCn1c(COc2cccc(C)c2C)nnc1SCC(=O)N1CCN(c2ccccc2)CC1 | -0.93 | . | -34 | 25 | i | 0.054*
CCOC(=O)C1CCN(c2ccc([N+](=O)[O-])c(C(C)=O)c2)CC1 | 0.81 | -3* | 6 | . | i | 0.076
COc1ccccc1CNCC(=O)Nc1cc(S(=O)(=O)N2CCCCCC2)ccc1Cl | -1.4 | . | . | . | i | 0.066*
CCc1nnc(NC(=O)C2CCN(c3nc(C)cc(C)n3)CC2)s1 | . | 2.2* | 11 | 9 | i | 0.071
CC1(C)N=C(c2ccccc2)C(=O)N1 | -0.18 | -0.075 | 12 | 13 | i | .
CCNC(=O)c1ccccc1NC(=O)c1cccc(S(=O)(=O)N2CCC(C)CC2)c1 | -0.5 | . | -16 | 29 | i | 0.072
O=[N+]([O-])c1ccc(-c2ccc(S(=O)(=O)NCCN3CCCC3)cc2)cc1 | -0.1 | -2.4 | -18 | . | i | .
CC(C)(C)NCC(O)COc1ccccc1C(=O)CCc1ccccc1 (stereo unspecified) | -0.66 | -3.9* | 5 | 15 | i | 0.05*
Cc1ccc(/C=C2\SC(N3CCCC3)=NC2=O)cc1 | -1.2 | 2.8 | -9 | . | i | .
CC1CCCCC1NC(=O)/C(C#N)=C/c1ccc(F)c(F)c1 (stereo unspecified) | 0.35 | -3* | 7 | 14 | i | 0.05*
COc1ccc(-c2nc(C=O)cs2)cc1 | -0.026 | . | . | . | i | .
ClCC1=Nc2cccc3cccc(c23)N1 | -7.4e-05 | . | . | . | i | .
SMILES | Cl transport mod | ROMK primary | Arbovirus anti | Measles CPE | HSV augment | ROMK hit retest
CCOC(=O)c1sc2nc(CSc3nc4ccccc4n3CC)[nH]c(=O)c2c1C | 2.1 | . | 7 | 2 | i | .
COc1ccc(C(=O)Cn2nnc(-c3ccccc3NC(=O)C(F)(F)F)n2)cc1 | -0.083 | 2* | -7 | 6 | i | 0.073
COCCn1cc(C(=O)c2cc(Br)ccc2O)cc(C#N)c1=O | 0.021 | -0.11 | 4 | . | i | .
CCCCCCCCCCCC(=O)NC(Cc1ccc(OC)c([N+](=O)[O-])c1)C(=O)O (stereo unspecified) | -0.055 | 4.5* | . | . | i | ?
C=CCOc1c(Br)cc(/C=N/O)cc1OCC | -0.73 | -3.8* | -18 | 9 | i | 0.057*
N#CC1=C(N)C(C#N)(C#N)[C@H](c2c(F)cccc2F)[C@H]2CC3(CC=C12)OCCO3 | -0.21 | -3.6* | -11 | 18 | i | 0.053*
Cn1ccnc1C1CCCCN1C(=O)c1cc(COc2ccc(F)cc2F)on1 (stereo unspecified) | -2.7 | . | . | . | i | .
CCn1cc(CN2CCc3c([nH]c4ccccc34)C2c2cccc(OC)c2)c(C)n1 (stereo unspecified) | . | -0.39 | 1 | . | i | .
O=C(COC(=O)c1nc(Cl)ccc1Cl)Nc1ccc2c(c1)OCO2 | 0.04 | -1.7* | 1 | . | i | 0.08
C=CC1CN(CC(=O)OC)S(=O)(=O)c2ccccc21 (stereo unspecified) | 0.79 | . | . | . | i | 0.074
O=C(CN1CCNCC1)NCCSc1ccc(Cl)cc1 | -0.42 | -2* | 3 | . | i | 0.068*
Cc1snc(S(=O)(=O)/C(C#N)=N/Nc2ccc(C(F)(F)F)cc2)c1C#N | 0.0076 | 3.8* | 3 | 2 | i | 0.1*
O=C(O)c1ccc(N2CCCCCC2)c(N2C(=O)c3ccccc3C2=O)c1 | -0.64 | . | 12 | 13 | i | .
S=C(NCCc1ccccc1)N1CCN(C23CC4CC(CC(C4)C2)C3)CC1 | -0.13 | -7.9* | -4 | . | i | ?
COc1ccc(N(CC(=O)Nc2ccccc2C(N)=O)S(=O)(=O)c2ccc(C)c([N+](=O)[O-])c2)cc1 | 0.12 | 0.31 | -2 | . | i | 0.067*
CCOC(=O)Cc1cc(=O)n2[nH]c(C)c(-c3ccccc3)c2n1 | -0.44 | 1.4 | 5 | 5 | i | .
CCOc1ccccc1C(=O)NCC(=O)OCC(=O)NCCc1ccc(S(N)(=O)=O)cc1 | 2.2 | -2.8* | -1 | 31 | i | 0.085
COc1ccccc1S(=O)(=O)Cc1ccc(C(=O)NC2CCCCC2)o1 | 0.14 | . | 7 | . | . | 0.083
COc1cc(/C=C(\C#N)c2nc3ccccc3[nH]2)cc(OC)c1O | . | . | -5 | . | ? | 0.038*
O=C(NCc1ccco1)C1CC(c2ccccc2O)=NO1 (stereo unspecified) | 0.46 | 3.6* | -14 | . | i | 0.078
CC(=O)c1c(C)nn(C(C)CC(=O)O)c1C (stereo unspecified) | -0.13 | . | 0 | 11 | i | 0.076
CCOC(=O)C1=NN(C(=O)Cc2ccccc2)C(O)(C(C)(C)C)C1 (stereo unspecified) | 0.37 | -13* | 1 | . | i | 0.077
CC1(C(=O)OCc2cc(=O)n3cc(Br)ccc3n2)CC1(Cl)Cl (stereo unspecified) | -0.67 | . | -2 | . | i | .
